# Assay outcomes from PubChem.
# An excerpt weighted towards active compounds, which were near 2.2% of everything screened.
# CHRM1 PAM = human CHRM1 positive allosteric modulation; P11229; CHO-K1 hM1, Fluo-8 calcium fluorescence, ACh EC20; 0% = ACh EC20, 100% = maximal ACh; activation, % at 3 µM; 360,000 tested, 0.088% active; AID 588819; in the data active = activation above about 19%, passing the limit was not always enough
# M4 ag = CHRM4 agonism in calcium assay; P08173; CHO-K1 hM4/Gqi5, Fluo-8 calcium fluorescence; vehicle 0%, full acetylcholine response 100%; activation, % at 3 µM; 360,000 tested, 0.14% active;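 active = activation above the run mean over all test wells plus 3 SD, cut at about 32% in these data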;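 note: peak over basal fluorescence ratio per well then scaled between controls; 0% = DMSO wells and 100% = acetylcholine at EC100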
# Target sequence (P08173 whole entry, looked up): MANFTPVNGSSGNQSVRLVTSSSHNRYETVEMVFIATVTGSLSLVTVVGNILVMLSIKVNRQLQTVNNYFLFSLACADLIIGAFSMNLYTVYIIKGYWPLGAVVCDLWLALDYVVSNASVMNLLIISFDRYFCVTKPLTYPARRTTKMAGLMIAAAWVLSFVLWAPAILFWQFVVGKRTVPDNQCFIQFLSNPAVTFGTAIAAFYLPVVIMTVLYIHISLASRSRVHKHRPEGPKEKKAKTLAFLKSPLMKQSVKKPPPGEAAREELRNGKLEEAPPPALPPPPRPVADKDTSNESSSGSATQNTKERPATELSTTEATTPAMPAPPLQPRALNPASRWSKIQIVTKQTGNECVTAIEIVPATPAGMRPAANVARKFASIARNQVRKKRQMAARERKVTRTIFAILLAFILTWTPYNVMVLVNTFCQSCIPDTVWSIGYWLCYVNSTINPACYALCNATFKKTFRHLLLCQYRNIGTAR
# CHRM1 antagonist = antagonists of human M1 muscarinic receptor. P11229. CHO-K1 hM1, Fluo-8 calcium fluorescence, ACh EC80 antagonist. inhibition, % at 3 µM. 360,000 tested, 1.3% active. AID 588852;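 active = percent inhibition above its own plate's cutoff, namely the mean of that plate's compound wells plus 3 SD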;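 note: peak over basal fluorescence ratio during 140 s after agonist addition; 0% = ACh EC80 plus DMSO and 100% = DMSO alone without agonist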
# M1 ag = activates human CHRM1 receptor; CHO-K1 hM1, Fluo-8 calcium fluorescence, agonist mode; 0% DMSO, 100% acetylcholine EC100; P11229; 360,000 tested, 0.33% active; AID 588814; activation, % at 3 µM;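 active = activation above the run's mean compound activation plus 3 SD, cut at about 16% in these data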;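 note: peak over basal fluorescence ratio within a 140 s kinetic read after compound addition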
# M4 PAM = CHRM4 positive allosteric modulation; P08173; CHO-K1 hM4/Gqi5, Fluo-8 calcium fluorescence, ACh EC20; 0% = ACh EC20, 100% = maximal ACh; activation, % at 3 µM; 360,000 tested, 0.4% active; AID 624126;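 active = activation above its plate's cutoff, the mean activation of sample wells plus 3 SD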
# CHRM4 antagonist = antagonists of human muscarinic M4 receptor (CHRM4); P08173; CHO-hM4 cells, ACh EC80, Fluo-8 calcium fluorescence; inhibition, % at 3 µM; 360,000 tested, 0.73% active; AID 624125;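 active = inhibition above its plate's cutoff, the mean inhibition of sample wells plus 3 SD, cut at about 27% in these data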;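 note: 0% = acetylcholine EC80 with DMSO and 100% = DMSO without agonist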
# The depositor's hits bear a star.
SMILES,CHRM1 PAM,M4 ag,CHRM1 antagonist,M1 ag,M4 PAM,CHRM4 antagonist
CCOC(=O)C1CCCN(C(=S)Nc2ccc(S(=O)(=O)N3CCOCC3)cc2)C1 (configuration not stated),-30,6,54*,63*,-4,0
Cc1[nH]c2ccccc2c1NC(=O)CN1CCN(C(=O)c2ccco2)CC1,6,1,-5,-5,-4,2
O=C(/C=C/c1ccc(Cl)cc1Cl)NCCN1CCOCC1,3,1,3,-4,30*,-13
COC(=O)c1sc(-c2ccccc2)cc1NC(=O)c1cc(OC)cc(OC)c1,0,0,-5,-5,6,2
Cc1ccc(C)c(N2CCN(C(=O)CCCOc3cc(=O)n(C)c4ccccc34)CC2)c1,-13,22,37*,2,-23,10
COCCNC(=O)c1ccccc1-c1nc(-c2ccccc2OC)no1,-7,11,6,-1,-4,-5
COc1cccc(C=Cc2nccc3ccccc23)c1OC,-4,4,2,-4,-10,-6
CCN1C(Nc2ccccc2)=NC[C@@H]1Cc1ccccc1,2,-1,-2,-10,-5,8
CC(=O)Nc1cccc(NC(=O)c2cc(-c3cccnc3)nc3ccc(Cl)cc23)c1,-13,23,32,-3,-17,15
CCCCCCCCCn1ccc(=N)cc1,-20,0,40*,-8,-13,30*
Cc1cc(-c2ccccc2)n(-c2ccc(C(=O)N3CCN(c4ncccn4)CC3)cc2)n1,-7,11,3,1,-8,32*
C#CCOCCOCCOCCNc1nc(N2CCN(C(=O)CCCCCCCCCCNC(=O)Cn3cc(CCCCCN)nn3)CC2)nc(N2CCN(C(=O)CCCCCCCCCCNC(=O)[C@@H](CCC(=O)O)n3cc(CCCCCN)nn3)CC2)n1,-15,16,17,1,-18,4
CCOC(=O)c1ccc(NC(=S)NC2CC(C)(C)NC(C)(C)C2)cc1,-16,1,3,42*,6,-8
O=C1CC(c2cccnc2)c2cc3c(cc2N1)OCCO3 (configuration not stated),-9,-1,39*,-1,-4,13
CCOc1ccc2c(c1)sc(N)[n+]2Cc1cc(C)cc2cccnc12,-24,8,70*,-7,-23,4
O=C(c1ccc2ccccc2c1)C1CCCN(C(=O)CN2C(=O)CSC2=O)C1 (configuration not stated),8,6,-12,0,12,-1
CN(C)c1ccc(NC(=O)c2sc(SCC(=O)Nc3nccs3)nc2N)cc1,-20,24,24*,2,-27,22
O=C(COC(=O)C1(c2ccccc2F)CCCC1)NC1CCS(=O)(=O)C1 (configuration not stated),7,1,-6,-3,24*,-16
Cc1ccc(C)c(N2C(=O)CN=C2Nc2ccccc2Cl)c1,18,1,-39,-2,22*,0
O=C1NC[C@H](c2ccccc2)OC(=O)[C@H](Cc2ccc(F)cc2)CC/C=C/C[C@H]1CC(=O)N(CCO)Cc1ccccc1,-5,18,20,0,-2,27*
Cc1c(Cl)sn(-c2ccc(Cl)cc2)c1=O,-2,4,1,-3,-4,38*
O=Nc1c(O)n(Cc2cccc(C(F)(F)F)c2)c2ccccc12,15,-1,2,19*,1,0
Cc1ccc(CNCC(O)(c2ccccc2)c2ccc(Cl)cc2)cc1 (configuration not stated),-5,7,0,-9,-11,2
O=C1NC[C@@H](c2ccccc2)OC(=O)[C@H](Cc2ccc(F)cc2)C/C=C\C[C@@H]1CC(=O)N(CCO)Cc1ccccc1,-9,27,21,-3,-13,27*
COc1ccc(-c2nnc(SCC(=O)Nc3ccccc3)n2C)cc1,-14,-1,13*,-8,4,-11
SMILES,CHRM1 PAM,M4 ag,CHRM1 antagonist,M1 ag,M4 PAM,CHRM4 antagonist
CCCCS(=O)(=O)/C=C\C1C2C=CC(C2)C1S(=O)(=O)CCCC (configuration not stated),3,0,-3,-3,10,0
CCC1CCCCN1S(=O)(=O)c1ccc(NC(=O)c2ccncc2)cc1 (configuration not stated),-13,20,34*,4,-11,9
COc1cccc(OCC(O)CN2CCN(C(c3ccccc3)c3ccccc3)CC2)c1 (configuration not stated),-19,2,26,-8,-12,-5
CCCCc1c(C)nn(-c2nnc3c4ccccc4n(CC)c3n2)c1C,3,0,3,-3,1,-3
Cn1c(=O)c2sccc2n2c(CCCC(=O)NC3CCN(Cc4ccccc4)CC3)nnc12,-7,2,12,-6,-5,-5
O=C(Cc1cccs1)N1CCN(S(=O)(=O)c2ccccc2)CC1,5,1,-7,-4,10,-3
CCc1ccc([C@H]2C(C(=O)O)=C[C@@H](C(C)(C)C)N2S(=O)(=O)c2ccc(C)cc2)cc1,24,0,-32,-3,10,-20
COC(=O)C(NC(=O)c1ccccc1Cl)(Nc1ncc(S(=O)(=O)c2ccc([N+](=O)[O-])cc2)s1)C(F)(F)F (configuration not stated),2,13,10,22*,-8,-6
CN(CC(=O)Nc1ccc(F)cc1)C(=O)COc1ncnc2ccccc12,-26,1,101*,0,1,4
OCCN(CC#CC(O)(c1ccccc1)c1ccccc1)CCO,-5,1,-2,-7,4,-9
COCCNC(=O)c1ccc(N2CC3CC(C2)c2cccc(=O)n2C3)c(NC(=O)c2ccccc2Br)c1 (configuration not stated),3,0,-8,22*,-4,0
COc1ccc(NC(=O)CSc2nnc(-c3ccoc3C)n2CC2CCCO2)cc1 (configuration not stated),1,0,27*,0,-1,10
